Only some compounds are listed: those with a hit (about 27% of all), similar ones and a draw of the others.
CYP2C19 activ = increases human CYP2C19 enzyme activity; P33261; recombinant CYP2C19, luciferin-H EGE luminescence; hits give high values; 0 = fully inhibited enzyme, 1 = untreated enzyme; activation factor at 5 µM; 96,000 tested, under 10 active;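 active = activation factor of at least 2 at 5 µM in the primary screen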
CYP2C9 inhib = human CYP2C9 inhibition; CYP2C9 Supersomes, luciferin-H conversion, luminescence; inhibition, % at 5 µM; 96,000 compounds, 20% hits;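 active = blocking of liver enzyme CYP2C9 beyond about 50% at 5 µM, limit read from the data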
Target sequence (P11712 whole entry, looked up): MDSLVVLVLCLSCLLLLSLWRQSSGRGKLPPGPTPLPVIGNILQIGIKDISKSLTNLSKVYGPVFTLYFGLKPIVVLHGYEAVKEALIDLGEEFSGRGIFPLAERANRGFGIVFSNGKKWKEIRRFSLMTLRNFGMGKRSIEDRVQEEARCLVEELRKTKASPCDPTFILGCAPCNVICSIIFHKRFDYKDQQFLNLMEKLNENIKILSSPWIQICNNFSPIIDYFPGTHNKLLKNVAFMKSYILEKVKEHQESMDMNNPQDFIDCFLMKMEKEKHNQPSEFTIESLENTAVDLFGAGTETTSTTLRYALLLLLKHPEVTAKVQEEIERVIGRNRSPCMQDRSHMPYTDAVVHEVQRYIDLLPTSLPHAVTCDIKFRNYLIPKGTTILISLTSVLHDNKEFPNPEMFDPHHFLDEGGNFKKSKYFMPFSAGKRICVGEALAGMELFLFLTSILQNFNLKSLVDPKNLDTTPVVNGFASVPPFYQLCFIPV
CYP2C19 inh = blocks human cytochrome P450 2C19. P33261. CYP2C19 Supersomes, luciferin-H EGE luminescence, 30 min. inhibition, % at 5 µM. 96,000 compounds, 21% hits. AID 778;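 active = CYP2C19 inhibition above a set limit at 5 µM in the primary screen, cut at about 50% in these data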
Cav3 T inh = inhibitors of human Cav3.2 T-type calcium channel; AID 449739; Cav3.2-expressing cells, Fluo-4 calcium fluorescence FDSS; hits give low values; 100,000 compounds, 4% hits; B-score at 10 µM; O95180;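 active = single-dose well whose peak fluorescence ratio is a statistical outlier from its plate by either plate-standardised score or position-corrected B-score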
CYP2C9 act = CYP2C9 (human) activation | P11712 | recombinant CYP2C9, luciferin-H conversion, luminescence; hits give high values; factor 1 = untreated enzyme, 0 = blocked | activation factor at 5 µM | 96,000 compounds, 1.4% hits;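 active = activation factor of 2 or more for CYP2C9 at a 5 µM dose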
A number is an active result; . = inactive; / = no result given.

SMILES	CYP2C19 activ	CYP2C9 inhib	CYP2C19 inh	Cav3 T inh	CYP2C9 act
COc1ccc(NC(=O)C2CCCN2S(=O)(=O)c2cccc3cccnc23)c(OC)c1 (configuration not stated)	.	91.8	.	.	.
CC(CCc1ccccc1)NC(=O)c1nnc(Cc2ccc(Cl)cc2)o1 (configuration not stated)	.	.	.	/	.
CCCCNC(=O)c1ccccc1NC(=O)CCSc1ccccc1	.	81	93	.	.
CCn1c(CS(=O)Cc2ccc(Cl)cc2Cl)nnc1SCc1c(Cl)cccc1Cl (configuration not stated)	.	.	.	.	.
CC(C)Sc1nc2c(c(=O)n(C)c(=O)n2C)n1Cc1ccc(Cl)cc1	.	.	.	-4.5	.
CSc1nc(-c2ccccc2)nc(N2CCN(C)CC2)c1C(C)=O	.	52.6	56.2	.	.
CCN(C(=O)c1cc2ccccc2oc1=O)c1ccccc1	.	.	.	.	.
COC(=O)C1CCN(C(=O)CCCOc2ccccc2)CC1	.	.	87.1	.	.
COc1ccnc(NCc2cccc(C(F)(F)F)c2)c1C#N	.	.	53.7	.	.
O=C(CCc1nc(-c2ccccc2)no1)NCC1CCCO1 (configuration not stated)	.	.	.	/	.
O=c1c(/C=N/O)coc2ccc3ccccc3c12	.	.	.	/	2
Cc1ccc2c(c1)COc1c3ccc(C(=O)NCCO)cc3nn1-2	/	/	/	.	/
Cc1ccc(S(=O)(=O)N(CC(=O)Nc2cccc([N+](=O)[O-])c2)C2CCCCC2)cc1	.	92.0	.	.	.
CCN(CC)S(=O)(=O)c1ccc2c(c1)nc(SCC(N)=O)n2-c1ccc(OC)cc1	.	.	.	.	.
Cn1c(=O)oc2cc(S(=O)(=O)N3CCCc4ccccc43)ccc21	.	.	.	.	.
CCOC(=O)N1CCN(C(=O)CN(C2CCCCC2)S(=O)(=O)c2c(C)cc(C)cc2C)CC1	.	62.9	.	.	.
O=c1oc2ccccc2c(Nc2cccc3ccccc23)c1[N+](=O)[O-]	.	62	91	.	.
CCOc1ccc(N(CC(=O)NC2CCCC2)S(=O)(=O)c2c(C)noc2C)cc1	.	.	.	.	.
CC(=O)c1[nH]c(C)c(C(C)=O)c1C	.	.	.	.	.
CCn1cc(C(=O)N2CCN(C(=O)c3ccco3)CC2)c2cc(OC)c(OC)cc2c1=O	.	.	.	.	.
O=C(COC(=O)c1cccc(C(=O)OCC(=O)NC2CCCCC2)n1)NC1CCCCC1	.	.	.	.	.
COc1cccc(C2CC(c3cccc(Br)c3)n3nc(N)nc3N2)c1 (configuration not stated)	.	.	.	.	.
O=C(CCN1C(=O)C2C3C=CC(C3)C2C1=O)NCc1cccnc1 (configuration not stated)	.	.	98	.	.
C/C(Cl)=C\Cn1c(N2CCCCCC2)nc2c1c(=O)n(C)c(=O)n2C	.	85	.	.	.
CCN(CC)S(=O)(=O)c1ccc(-c2nnc(SCC(=O)c3ccc(OC)cc3)o2)cc1	.	.	.	.	.
SMILES	CYP2C19 activ	CYP2C9 inhib	CYP2C19 inh	Cav3 T inh	CYP2C9 act
CCSc1nnc(NC(=O)Cc2ccc(OC)c(S(=O)(=O)N3CCOCC3)c2)s1	.	.	.	.	.
O=C(CSCC(=O)N1CCCc2ccccc21)Nc1nc(-c2ccccc2)cs1	/	/	/	.	/
CCCCNS(=O)(=O)c1ccc(NS(=O)(=O)c2c(C)cc(C)cc2C)cc1	.	98	85	.	.
OCCN1CCN(C(=S)c2ccc(Cl)c(Cl)c2)CC1	.	.	.	.	.
CCCCOC(=O)C1Cc2ccccc2C(=O)O1 (configuration not stated)	.	.	85	.	.
CCc1ccccc1NC1=NCC(=O)N1Cc1ccc(OC)cc1	.	.	.	.	.
O=C1NC(=O)C2(COC3(CCCC3)OC2)S1	.	.	.	.	.
COc1ccccc1OCC(=O)Nc1cccc(C(=O)N2CCOCC2)c1	.	.	.	.	.
Cc1nc(-c2ccccn2)sc1C(=O)Nc1ccc(Cl)c(Cl)c1	.	.	.	.	.
O=C(O)CSc1nnc(-c2ccncc2)n1-c1ccc(Cl)cc1	.	51	.	.	.
NC(=O)C1CCCN(S(=O)(=O)c2ccc(Br)cc2)C1 (configuration not stated)	.	.	59	/	.
C#CC(CC)(CC)NC(=O)c1c(C)noc1C	.	.	.	.	.
Cc1ccc(S(=O)(=O)N2CCN(C(=O)c3c(C)nn(-c4ccccc4)c3Cl)CC2)cc1	.	50	.	.	.
CSc1ccc(S(=O)(=O)NCc2ccc(C)cc2)cc1	.	.	95	.	.
O=S1(=O)c2ccccc2N=NN1Cc1ccc(Cl)cc1	.	68	83	.	.
CCC(C)(C)C1CCC(=NNC(=O)c2ccoc2C)CC1 (configuration not stated)	.	.	.	.	.
N=c1c2c(-c3ccccc3)c(-c3ccccc3)n(Cc3ccco3)c2ncn1Cc1ccccc1	.	.	.	-12	.
COc1ccc(C(=O)CSc2cc(C)nc(SCC(=O)c3ccc(C)cc3)n2)cc1	/	/	/	.	/
CN(C)S(=O)(=O)c1cccc(C(=O)Nc2cc(Cl)ccc2O)c1	.	66.8	.	.	.
O=C(CCSc1nc(-c2ccco2)cc(C(F)(F)F)n1)Nc1ccc2c(c1)OCO2	.	60	64	-5.7	.
CC(Sc1nnc(-c2cccnc2)n1-c1ccccc1)C(=O)NCc1ccc2c(c1)OCO2 (configuration not stated)	.	91	.	.	.
CC12CCC(CC1)C(C)(C)O2	/	/	/	.	/
C=CCn1c(SCC(=O)Nc2ccccc2)nnc1-c1cccc(S(=O)(=O)N2CCOCC2)c1	.	55	66	.	.
O=C(Nc1ccccc1)N1CCN(Cc2ccc3c(c2)OCO3)CC1	.	.	.	-5.54	.
CC1CN(C)C(c2ccccc2)C(C)C12NC(=O)NC2=O (configuration not stated)	.	.	.	.	.
SMILES	CYP2C19 activ	CYP2C9 inhib	CYP2C19 inh	Cav3 T inh	CYP2C9 act
COc1ccc(CNS(=O)(=O)c2ccc(C)cc2)cc1	/	/	/	.	/
C1CNCCOCCNCCN1	.	.	.	.	.
COc1ccc(NC(=O)C2CCC(CNc3c(N4CCC(C)CC4)c(=O)c3=O)CC2)cc1OC (configuration not stated)	.	.	.	.	.
COc1ccc(CC(=O)N2CCN=C2SC)cc1	.	.	.	.	.
Cc1ccc(C(=O)NC(=S)Nc2ccc(S(=O)(=O)N3CCN(C)CC3)cc2)cc1	.	.	.	/	.
COc1ccc2nc(NC(=O)CSc3nc(C)cc(C)n3)sc2c1	.	84	90	.	.

Screening data deposited in PubChem by several laboratories.
